# Results as given in PubChem BioAssay (EPA / NIEHS).
# Several values for one entry are separate records, joined by “and”; a condition that tells them apart may be missing. Equal entries are not always repeated. Where a structure was tested more than once in an assay, its records may differ in their call. Activity calls are given as the source filed them. Rule for the calls: active = hit-call score of the fitted dose curve at least 0.9, where 1 is the maximum; inactive = score below 0.9.
# Columns and labels:
# [1] = read-out: Tissue Factor, F3 (gene 2152); test: BSK_CASM3C_TissueFactor: BioMAP Diversity Plus: CASM3C Assay for Tissue Factor Biomarker Activity (AID 2283052); conditions: primary human coronary artery smooth muscle cells; actives raise or lower the signal;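 note: cell surface tissue factor protein level read by ELISA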
# [2] = read-out: Interferon-gamma inducible Protein 10 (IP10), CXCL10 (gene 3627); test: BSK_hDFCGF_IP10: BioMAP Diversity Plus: hDFCGF Assay for Interferon-gamma inducible Protein 10 (IP10) Biomarker Activity (AID 2283053); conditions: primary human foreskin fibroblasts; actives raise or lower the signal
# Outline: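 ELISA read-out of IP-10 (CXCL10) from primary human skin fibroblasts, 24 h after compound addition. Gain or loss of signal versus DMSO baseline, bidirectional curve fitting.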
# [3] = read-out: Urokinase-type plasminogen activator receptor (uPAR), PLAUR (gene 5329); test: BSK_CASM3C_uPAR: BioMAP Diversity Plus: CASM3C Assay for Urokinase-type plasminogen activator receptor (uPAR) Biomarker Activity (AID 2283054); conditions: primary human coronary artery smooth muscle cells; actives raise or lower the signal;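 note: cell-surface uPAR protein level quantified by ELISA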
# [4] = read-out: Vascular cell adhesion molecule 1 (VCAM1), VCAM1 (gene 7412); test: BSK_CASM3C_VCAM1: BioMAP Diversity Plus: CASM3C Assay for Vascular cell adhesion molecule 1 (VCAM1) Biomarker Activity (AID 2283055); conditions: primary human coronary artery smooth muscle cells; actives raise or lower the signal;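 note: VCAM-1 protein level quantified by ELISA on the cells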
# [5] = read-out: Collagen III, COL3A1 (gene 1281); test: BSK_hDFCGF_CollagenIII: BioMAP Diversity Plus: hDFCGF Assay for Collagen III Biomarker Activity (AID 2283056); conditions: primary human foreskin fibroblasts; actives raise or lower the signal
# Outline: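 ELISA readout of Collagen III in human dermal (foreskin) fibroblasts, taken 24 h post-treatment. Gain or loss relative to DMSO vehicle fitted in both directions.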
# [6] = read-out: Interleukin-8 (IL8), CXCL8 (gene 3576); test: BSK_hDFCGF_IL8: BioMAP Diversity Plus: hDFCGF Assay for Interleukin-8 (IL8) Biomarker Activity (AID 2283058); conditions: primary human foreskin fibroblasts; actives raise or lower the signal
# Outline: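 IL-8 levels read by ELISA at 24 hours after dosing human skin fibroblast cultures. Parallel SRB staining assessed overt cytotoxicity, and gain or loss of signal was fitted against DMSO control.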
# [7] = BSK_hDFCGF_Proliferation: Cell Proliferation Assessment in the BioMAP Diversity Plus: hDFCGF Assay (AID 2283059); conditions: primary human foreskin fibroblasts;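 note: curves fitted for both rise and fall of signal versus DMSO baseline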
# Outline: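 Primary human foreskin fibroblasts, sub-confluent; […]; 10% TCA fix, 0.1% SRB stain, A560 total protein. Gain/loss fitted bidirectionally vs DMSO control.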
# [8] = read-out: Macrophage colony-stimulating factor (MCSF), CSF1 (gene 1435); test: BSK_hDFCGF_MCSF: BioMAP Diversity Plus: hDFCGF Assay for Macrophage colony-stimulating factor (MCSF) Biomarker Activity (AID 2283060); conditions: primary human foreskin fibroblasts; actives raise or lower the signal
# Outline: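 M-CSF levels read by ELISA at 24 h post-dosing in human skin fibroblasts. Parallel cultures stained with SRB assessed cytotoxicity at the same time point; response fitted in both directions against the DMSO baseline.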
# [9] = BSK_hDFCGF_SRB: Viability Assessment in the BioMAP Diversity Plus: hDFCGF Assay (AID 2283061); conditions: primary human foreskin fibroblasts;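 note: cells exposed to compound for 24 h before the read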
# Outline: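 Viability was read as total protein: after 10% TCA fixation, wells were stained with 0.1% sulforhodamine B and read at 560 nm. Primary human foreskin fibroblasts were dosed for 24 h, with bidirectional fitting versus DMSO.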
# [10] = read-out: Epidermal growth factor receptor (EGFR), EGFR (gene 1956); test: BSK_hDFCGF_EGFR: BioMAP Diversity Plus: hDFCGF Assay for Epidermal growth factor receptor (EGFR) Biomarker Activity (AID 2283057); conditions: primary human foreskin fibroblasts; actives raise or lower the signal
# Outline: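 ELISA readout of EGFR on human dermal fibroblasts (primary foreskin cells), 24 h post-dosing; bidirectional curve fit vs DMSO baseline, gain or loss of signal scored.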
compound,measurement,setting,value
O=S(=O)(O)C(F)(F)C(F)(F)C(F)(F)C(F)(F)C(F)(F)C(F)(F)C(F)(F)C(F)(F)F,outcome,[1],inactive
same,AC50,[2],21.7 µM (active) [middle of 7 runs]
same,outcome,[2],inactive
same,outcome,[3],inactive
same,AC50,[4],13 µM (active) and 30 µM (active)
same,outcome,[4],inactive
same,AC50,[5],35.1 µM (active) and 30.8 µM (active)
same,outcome,[5],inactive
same,outcome,[6],inactive
same,outcome,[7],inactive
same,AC50,[8],48.1 µM (active) and 48.4 µM (active)
same,outcome,[8],inactive
same,AC50,[9],20 µM (active)
same,outcome,[9],inactive
O=C(O)CCCOc1ccc(Cl)cc1Cl,outcome,[1],inactive
same,outcome,[2],inactive
same,outcome,[3],inactive
same,outcome,[4],inactive
same,outcome,[6],inactive
same,outcome,[7],inactive
same,outcome,[8],inactive
same,outcome,[9],inactive
CC(C)N(C(=O)COc1nnc(C(F)(F)F)s1)c1ccc(F)cc1,outcome,[1],inactive
same,AC50,[2],22.9 µM (active)
same,outcome,[3],inactive
same,outcome,[4],inactive
same,outcome,[6],inactive
same,AC50,[7],15.9 µM (active)
same,AC50,[8],28.9 µM (active)
same,outcome,[9],inactive
CCOC1Oc2ccc(OS(C)(=O)=O)cc2C1(C)C (stereo not drawn),outcome,[1],inactive
same,outcome,[2],inactive
same,outcome,[3],inactive
same,outcome,[4],inactive
same,outcome,[6],inactive
same,outcome,[7],inactive
same,outcome,[8],inactive
same,outcome,[9],inactive
O=C(O)COc1ccc(Cl)cc1Cl,outcome,[1],inactive
same,outcome,[2],inactive
same,outcome,[3],inactive
same,outcome,[4],inactive
same,outcome,[6],inactive
same,outcome,[7],inactive
same,outcome,[8],inactive
same,outcome,[9],inactive
O=C1c2ccccc2C(=O)N1SC(Cl)(Cl)Cl,outcome,[1],inactive
same,AC50,[2],20 µM (active)
same,AC50,[3],33.8 µM (active)
same,outcome,[5],inactive
same,outcome,[10],inactive
same,outcome,[6],inactive
same,AC50,[7],29.7 µM (active)
same,AC50,[8],26 µM (active)
same,AC50,[9],33.1 µM (active)
O=S1OCC2C(CO1)C1(Cl)C(Cl)=C(Cl)C2(Cl)C1(Cl)Cl (stereo not drawn),outcome,[1],inactive
same,AC50,[2],29.5 µM (active)
same,AC50,[3],36.6 µM (active)
same,AC50,[4],25.8 µM (active)
same,AC50,[6],33.8 µM (active)
same,AC50,[7],23.2 µM (active)
same,AC50,[8],24.2 µM (active)
same,AC50,[9],26.7 µM (active)
COP(=O)(OC)OC=C(Cl)Cl,outcome,[1],inactive
same,outcome,[2],inactive
same,outcome,[3],inactive
same,outcome,[4],inactive
same,outcome,[7],inactive
same,outcome,[8],inactive
same,outcome,[9],inactive
CCC(C)Nc1c([N+](=O)[O-])cc(C(C)(C)C)cc1[N+](=O)[O-] (stereo not drawn),outcome,[1],inactive
same,AC50,[2],15.3 µM (active)
same,outcome,[3],inactive
same,outcome,[4],inactive
same,outcome,[6],inactive
same,AC50,[7],20 µM (active)
same,AC50,[8],21.5 µM (active)
same,AC50,[9],32.9 µM (active)
O=[N+]([O-])c1c(Cl)c(Cl)c(Cl)c(Cl)c1Cl,outcome,[1],inactive
same,AC50,[2],38 µM (active)
same,outcome,[3],inactive
same,outcome,[4],inactive
same,outcome,[6],inactive
same,AC50,[7],19.7 µM (active)
same,AC50,[8],18 µM (active)
same,AC50,[9],31 µM (active)
Clc1ccccc1-c1nnc(-c2ccccc2Cl)nn1,outcome,[1],inactive
same,AC50,[2],14.5 µM (active)
same,outcome,[3],inactive
same,outcome,[4],inactive
same,outcome,[6],inactive
same,outcome,[7],inactive
same,outcome,[8],inactive
same,outcome,[9],inactive
CCN(CC)C(=O)SCc1ccc(Cl)cc1,outcome,[1],inactive
same,outcome,[2],inactive
same,outcome,[3],inactive
same,outcome,[4],inactive
same,outcome,[6],inactive
same,outcome,[7],inactive
same,outcome,[8],inactive
same,outcome,[9],inactive
CCC(C)(NC(=O)c1cc(Cl)c(C)c(Cl)c1)C(=O)CCl (stereo not drawn),outcome,[1],inactive
same,AC50,[2],5.56 µM (active)
same,AC50,[3],11.5 µM (active)
same,AC50,[4],9.89 µM (active)
same,AC50,[6],30.9 µM (active)
same,AC50,[7],4.14 µM (active)
same,AC50,[8],3.56 µM (active)
same,AC50,[9],7.6 µM (active)
CCCN(CCOc1c(Cl)cc(Cl)cc1Cl)C(=O)n1ccnc1,outcome,[1],inactive
same,AC50,[2],30.7 µM (active)
same,outcome,[3],inactive
same,outcome,[4],inactive
same,outcome,[6],inactive
same,AC50,[7],21 µM (active)
same,AC50,[8],23.8 µM (active)
same,AC50,[9],16 µM (active)
